PubChem BioAssay AID1259343 (VanderVen Lab, College of Veterinary Medicine, Cornell …, 2017)
Among all 6,200 compounds or so, about 2,900 (47%) were called active. The set was probably picked from earlier hits. The list shows a part of the results. A number with no mark means an inactive call. Rule as the data show it: active = inhibition above about 50%; inactive = the rest.

Experiment: Mycobacterium tuberculosis growth inhibition, primary screen (AID 1259343)
Settings: inhibition: at 10 µM, active compounds read high; outcome: 10 uM
`O=C(CCc1cccs1)N1CCN(CC2CCCO2)CC1` (centres undefined) showed an inhibition of -26.7%. With `COc1cc(C(=O)Nc2cc(C3CC3)nn2-c2nc(C)c(C)c(=O)[nH]2)cc(OC)c1OC` the inhibition was 100% (active). In the case of `CCCOC(=O)COc1ccc2c(oc(=O)c3ccccc32)c1C`, the inhibition is reported as 84% (active). For `CCn1cc(CNC(=O)CCc2nnc(CCC3CCCCC3)o2)cn1`, the inhibition was 76.4% (active). Molecule `Cc1cccc(-c2cccc(CNC(=O)c3ccc(=O)[nH]n3)c2)c1` has an inhibition of 18.8%. With `COc1ccc(C=Nn2c(-c3ccc(Cl)cc3)csc2=N)cc1` the inhibition was 60.1% (active). For `CCc1ccc(CN(C)C(=O)c2cc(COc3ccc(OC)cc3Cl)on2)nc1`, the inhibition was 73% (active). With `Fc1ccc(C2CCCN2Cc2nc(-c3ccc4c(c3)OCO4)no2)cc1` (centres undefined) the inhibition was 62.2% (active). For `CCC1CCc2nc(NC(=O)Cc3c(C)noc3C)sc2C1` (centres undefined), the inhibition was 36.4%. Work on `COc1ccc(-c2cc(C(=O)NCCN3CCCCC3)nc3c(-c4ccccc4)c(C)nn23)cc1` yielded an inhibition of 38.1%. With `CN(C)c1ccc(C=Cc2ccc3c4ccccc4ccc3[n+]2-c2ccccc2)cc1` the inhibition was -1.83%. In the case of `CCN1CCc2c(sc(NC(=O)C(C)(C)C)c2-c2nc3ccccc3s2)C1`, the inhibition is reported as 100% (active). In the case of `CC(C)(C)c1ccc(Cn2cnc([N+](=O)[O-])n2)cc1`, the inhibition is reported as 65.2% (active). Molecule `COc1cccc(Cn2c(=O)c(C(=O)N3CCCC3)nn(-c3cc(C)cc(C)c3)c2=O)c1` has an inhibition of 3.71%. In the case of `O=C1N=C2OC=C(C(=O)Nc3ccc(-n4cccn4)cc3)N2CCN1`, the inhibition is reported as 60.6% (active). Molecule `C=C(C)CN=c1scc(C)n1N=Cc1sccc1C` has an inhibition of 21.6%. For `Clc1ccc(Cc2noc(-c3cccs3)n2)c(Cl)c1`, the inhibition was 84.3% (active). For `CNc1nc(=S)[nH]c2ccccc12`, the inhibition was 72.5% (active). Molecule `O=C(c1cnn2cccnc12)N1CCOc2ccc(C(O)C(c3ccccc3)c3ccccc3)cc2C1` (centres undefined) has an inhibition of -21.2%. For `Cc1ccc(CSc2nc(CC(=O)NCC(C)C)cs2)cc1`, the inhibition was 58.9% (active). For `CCOc1cccc(OCCCOc2ccccc2C(C)=O)c1`, the inhibition was 92.5% (active). `C=CCN=c1scc(-c2ccc(C)c(C)c2)n1N=Cc1cccnc1` showed an inhibition of -28%. In the case of `Cc1cccc(-c2nc3c(NCc4ccccc4)nccc3[nH]2)c1`, the inhibition is reported as 68.2% (active). For `O=C(COc1ccc(F)cc1)NCCc1ccc(OC(F)F)cc1`, the inhibition was 90.5% (active). For `Fc1ccccc1Cc1noc(CN2CCN(c3nc4ccccc4s3)CC2)n1`, the inhibition was 60.6% (active). `O=C(Nc1cccc(Cl)c1Cl)C1COc2ccccc2O1` (centres undefined) showed an inhibition of -20.1%. For `O=c1c2ccccc2[nH]c(=S)n1C1CCCC1`, the inhibition was 90.2% (active). Work on `OC1(c2ccc(OCc3ccccc3)cc2)CCOCC1` yielded an inhibition of 30.5%. `CCCCCCSC1=C(C#N)C2(CCCCC2)C(C#N)C(=O)N1` (centres undefined) showed an inhibition of 4.19%. For `Cc1ccc(C)c(N=Nc2c(C)[nH]c3ccccc23)c1`, the inhibition was 81.8% (active). In the case of `CN(Cc1nc2c(s1)CCCC2)C(=O)Cc1ccccc1O`, the inhibition is reported as 82.4% (active). `O=C(OC1CCc2[nH]c3ncccc3c2C1)c1ccccc1` (centres undefined) showed an inhibition of -5.27%. For `CN=c1scc(-c2cc(Cl)ccc2Cl)n1N=Cc1ccc(O)cc1O`, the inhibition was 65.9% (active). Work on `C=CCNc1nc(-c2cc(F)ccc2F)cs1` yielded an inhibition of 45.9%. `C=C(C#N)C(O)c1ccc(-c2ccccc2)cc1` (centres undefined) showed an inhibition of 27.8%. In the case of `Fc1ccc(N2CCN(C[C@H]3CN4CC[C@H]3C[C@@H]4CNC(=S)Nc3ccc(-n4cccn4)cc3)CC2)cc1`, the inhibition is reported as 95.6% (active). For `Oc1ccc(-c2nc3c4cnn(-c5ccccc5Cl)c4ncn3n2)cc1`, the inhibition was 44.1%. With `CCOC(=O)C1CSC(Cc2ccc(OCc3ccc([N+](=O)[O-])cc3)cc2)N1` (centres undefined) the inhibition was 66% (active). For `CCc1c(C)nc(-n2nc(C)cc2NC(=O)Cc2cccc3ccccc23)[nH]c1=O`, the inhibition was 98.5% (active). Molecule `O=C(CCn1[nH]c(=O)ccc1=O)Nc1nc(-c2ccc(Cl)s2)cs1` has an inhibition of 49.2%. With `CCOc1ccc(-n2ccnc(NCc3cccs3)c2=O)cc1` the inhibition was 71.3% (active). With `CC(NC(=O)c1ccccc1F)c1ccc2c(c1)OCCO2` (centres undefined) the inhibition was 36.9%. Molecule `CCC(C)Nc1nc(-c2ccc(Cl)cc2)cs1` (centres undefined) has an inhibition of -10.8%. In the case of `O=C(O)CC1(CC(=O)Nc2cc(C(F)(F)F)cc(C(F)(F)F)c2)CCCCC1`, the inhibition is reported as 88.4% (active). `CC(NCc1nnc(-c2cccc(Br)c2)o1)c1cccc(F)c1` (centres undefined) showed an inhibition of -7.48%. For `Cc1cccc(C(=O)NC(=NCCN2CCCC2)OCC(C)C)c1`, the inhibition was 5.15%. In the case of `Cc1ccc2c(c1)C1CN(C)CCC1N2C(=O)NCC1CCCC1` (centres undefined), the inhibition is reported as 45.5%. For `c1ccc(-c2cc(NC3CCCC3)nc3ccccc23)cc1`, the inhibition was 67.7% (active). With `Clc1ccc(Cn2ncc3c(N4CCCCC4)ncnc32)cc1` the inhibition was 67.1% (active).
